Reference: PubChem BioAssay
Unmarked numbers belong to inactive results. Calls of active or inactive are those of the source.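 The calls were made as follows: active = z-score of at least 1.8 in each of two replicates, scored against plate mean and spread of sample wells; inactive = the rest.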

Assay: galactose survival enhancers in mitochondrial complex I cybrids – cell-based, galactose medium, ATP luminescence, primary screen (AID 1645843);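 also: positive z means more ATP and so rescue of galactose-driven cybrid death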
Conditions: complex I mutant cybrid cells, 72 h, stronger effect = higher value

SMILES | z-score
CCCc1cn(C2CCN(C(=O)CC3CC(C)(C)NC(C)(C)C3)CC2)nn1 | -0.53
CC(C)CCC(=O)N1CCCCC1CCc1ccc(O)cc1 (stereo not given) | -0.375
CC1(C)CCN(C(=O)c2cc(-c3cnc(C4CC4)nc3)nc3ccc(F)cc23)C1 | -0.54
CC(=O)c1ccccc1-c1ccc2ccccc2n1 | -0.515
Cc1cc(Cl)cc2c(=O)n(C(C)Cn3cccn3)cnc12 (stereo not given) | -0.45
CCc1noc(CN(C(=O)c2ccccc2-n2cccn2)C(C)C)n1 | -0.655
COc1ccccc1OC(C)c1nc(Cc2cccc(C(F)(F)F)c2)no1 (stereo not given) | 0.51
Cc1cccc(CN(C)Cc2ccc(-c3nc(C(F)(F)F)c(C)c(=O)[nH]3)cc2)n1 | 0.78
OC[C@H](Cc1ccccc1)NC1CCCCCC1 | -0.555
CCCC(C)c1nc2c(cnn2CC(C)C)[nH]1 (stereo not given) | 1.06
CC(CCN1CCC(n2cc(CO)nn2)CC1)CC(C)(C)C (stereo not given) | -0.48
Cc1cc(C(F)(F)F)nc(CNC(=O)c2ccc3nccnc3c2)n1 | -0.69
COc1ccc(OC)c(-c2ccc3nc(C)ccc3c2)c1 | -1.14
COc1cccc2ccc(-c3ccccc3)nc12 | -0.375
CCCCc1cn(C2CCN(C3Cc4ccccc4C3)CC2)nn1 | -0.33
CCn1nc(C(C)C)cc1C(=O)N1CCC(n2cc(CC(C)C)nn2)CC1 | -0.55
O=C1NCCN(C(=O)c2ccc(F)c(F)c2)C1Cc1ccccc1 (stereo not given) | -0.495
CC(O)c1cn(CC2CCN(C(=O)CC3CCCCCC3)CC2)nn1 (stereo not given) | -0.54
CCC(C)(C)NCc1c(C)cc(C)c(CO)c1C | -0.525
Clc1ccc(C(Cn2ccnc2)OCc2csc3c(Cl)cccc23)c(Cl)c1 (stereo not given) | 0.155

SMILES | z-score
COc1cc(C)ccc1C(=O)N1CCC(Cn2cc(C3CC3)nn2)CC1 | -0.52
CCCCc1cn(C2CCN(C(=O)C3CCCO3)CC2)nn1 (stereo not given) | -0.535
O=c1c2sc(-c3ccc(F)cc3)cc2ncn1Cc1nc2ccccc2[nH]1 | 0.44
CC(=O)NCCC1CCN(C(=O)C(C)(C)Oc2cc(C)ccc2Cl)CC1 | -0.545
CCCN1CCC(N2CCC(n3cc(-c4ccccc4)nn3)CC2)CC1 | 0.325
COc1c(F)cc(C(=O)N2CCNC(=O)C2Cc2ccccc2)cc1F (stereo not given) | -0.455
Cc1ccc(-c2ccn(CC(=O)Nc3nn(C)c4ccccc34)n2)s1 | 2.7 (active)
COc1ccc(CN[C@@H]2CS(=O)(=O)C[C@H]2O)cc1OCc1ccc(F)cc1 | -0.735
Cc1cccc2c(C(=O)N3CCN(C)C(=O)C3C)cc(-c3cnc(N)nc3)nc12 (stereo not given) | 2.6
CC1(C)C2(c3nc(Cc4c(F)cccc4Cl)no3)CC[C@@]1(C)C(=O)O2 | -0.525
CCCN1CCC(NCC(CC)(CC)CCC#N)CC1 | -0.565
CC(C)C1=NOC(c2nc(C(C)c3ccccc3)no2)C1 (stereo not given) | -0.83
Cn1ccnc1-c1ccccc1C(=O)N1CCN(Cc2cccc(Cl)c2)CC1 | 0.665
CCCC(CCC)C(=O)N1CCC(n2cc(C3CC3)nn2)CC1 | -0.125
CC(=O)N1CCCN(c2nccc(-c3cnn(-c4ccccc4F)c3)n2)CC1 | -0.71
CC1(C(=O)N2CCC(n3cc(C(C)(C)C)nn3)CC2)CCCO1 (stereo not given) | -0.79
COc1ccccc1-c1noc(CN2CCOC2=O)n1 | 1.68
c1cnn(-c2ccc(N3CCC(N4CCC4)CC3)cc2)c1 | -0.48
O=C1NCCN(C(=O)c2cccc(-c3ccccc3)c2)C1Cc1ccccc1 (stereo not given) | 2.37 (active)
Cc1nsc(NC(=O)N2CCC(C(=O)N3CCCC3)CC2)n1 | -0.375
